KB-3-1 cytotox: qHTS assay for MDR1-selective chemotherapeutics: Primary screen using the parental adenocarcinoma cell KB-3-1; KB-3-1 viability, CellTiter-Glo ATP luminescence, 72 h; Potency, µM (highest dose often 46.1 µM), hits mostly cytotoxic; hit rate 1.4% among 400,000; AID 1347075, 2019; also: % is scaled to controls: 0 for no effect and ±100 for the full control effect; nearly all actives have a fitted effect of over 60% in size
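Parental KB-3-1 adenocarcinoma cells in phenol-red-free DMEM with 10% FBS were pin-treated with compounds at several concentrations, incubated 72 h at 37 °C, and viability read by CellTiter-Glo luminescence; concentration-effect curves were fitted after normalization.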
HT1080 IDH1KD tx: qHTS for induction of synthetic lethality in tumor cells producing 2HG: qHTS for the HT-1080-IDH1KD cell line | hit rate 2% among 360,000 | HT-1080 IDH1 knockdown viability, ATP luminescence, 48 h | Potency, µM (titrated, usually from 46.1 µM), for the others: at the highest dose activity, negative = toxicity, actives largely listed as cytotoxic | AID 686971, 2013;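 also: 0% = DMSO wells and -100% = cell-free medium wells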
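Cytotoxicity counter-line: IDH1KD HT-1080, 48 h, CellTiter-Glo. Curves classed by r2, magnitude and activity.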
MCF10A rereplic: A quantitative high throughput screen for small molecules that induce DNA re-replication in MCF 10a normal breast cells. hit rate 2.9% among 350,000. AID 624296, 2012. Potency, µM (highest dose often 46.1 µM), without a hit: at the highest dose activity, positive = re-replication, most hits filed as activators. MCF 10A DNA re-replication, Hoechst nuclear intensity, 48 h; also: % of control where 0% means no effect; nearly all actives have a fitted effect of over 50% in size
SW480 rereplic: A quantitative high throughput screen for small molecules that induce DNA re-replication in SW480 colon adenocarcinoma cells; SW480 DNA re-replication, Hoechst DNA content imaging, 48 h; Potency, µM (series often up to 46.1 µM), without a hit: top-dose re-replication activation, hits mostly activators; hit rate 1.8% among 340,000; AID 624297, 2012; also: % of control where 0% means no effect; nearly all actives have a fitted effect of over 55% in size
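Image-based read-out: total Hoechst fluorescence of nuclei (405 nm excitation, 500-530 nm emission), with hits raising the fraction of high-intensity nuclei. SW480 colon cells incubated 48 hr with compounds at 37 C.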
HT1080-NT tox: qHTS for induction of synthetic lethality in tumor cells producing 2HG: qHTS for the HT-1080-NT fibrosarcoma cell line | HT-1080-NT fibrosarcoma viability, CellTiter-Glo ATP luminescence, 48 h | Potency, µM (titrated, usually from 46.1 µM), for the others: top-dose activity, negative = less viability, actives largely listed as cytotoxic | hit rate 1.6% among 360,000;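 also: NT is the 2HG producing partner of a matched IDH1 knockdown line; 0% = DMSO-treated cells and -100% = media-only wells without cells; nearly all actives have a fitted effect of over 55% in size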
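A 48-hour cytotoxicity screen used HT-1080-NT cells plated 2 hours before compound delivery. ATP-based CellTiter-Glo luminescence measured viability, normalized to DMSO and no-cell controls.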
KB-V1 cytotox: qHTS assay for MDR1-selective chemotherapeutics: Primary screen using the drug-selected MDR subline cells KB-V1; KB-V1 MDR cells viability, CellTiter-Glo, 72 h; hit rate 3.4% among 400,000; Potency, µM (titrated, usually from 46.1 µM), hits mostly cytotoxic; AID 1347076, 2019; also: % is scaled to controls: 0 for no effect and ±100 for the full control effect; nearly all actives have a fitted effect of over 60% in size
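KB-V1, DMEM (no phenol red) + 10% FBS; cpd pin-transferred, titration series; 72 h, 37 degrees C; CellTiter-Glo, luminescence. Data normalized, curve-fit.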
The depositor's hits bear a star; [ ] = dose if it differs, or a comment. Most compounds without a hit are left out; they make up all but 8% or so of the library. Calls follow the shape of the dose curve; as a rule, active = well fitted curve in the direction sought with a large enough effect; inconclusive = small, poorly fitted or top-dose-only effect, or another doubt; inactive = no such curve, though single readings can be large; an effect the other way counts as inactive or inconclusive. Potency is read from the fitted curve at half-maximal effect.

Results for O=C(COc1ccc(S(=O)(=O)N2CCOCC2)cc1Cl)NCCCn1ccnc1 ?
KB-3-1 cytotox: inactive; HT1080 IDH1KD tx: 22%; MCF10A rereplic: inconclusive; SW480 rereplic: 7.3µM*; HT1080-NT tox: inconclusive; KB-V1 cytotox: inactive

How did COc1ccc(CCN2CCC(CNC(=O)c3cnn(-c4ccc(C)cc4)c3C3CCN(C(=O)OC(C)(C)C)CC3)CC2)cc1 do in these assays?
KB-3-1 cytotox: inactive; KB-V1 cytotox: inconclusive

How did C=CC[C@@H](CC(=O)N(CCO)Cc1ccccc1)C(=O)NC[C@H](OC(=O)[C@@H](CC=C)Cc1ccc(F)cc1)c1ccccc1 do in these assays?
KB-3-1 cytotox: inconclusive; HT1080 IDH1KD tx: inconclusive; MCF10A rereplic: inconclusive; SW480 rereplic: 7%; HT1080-NT tox: inconclusive; KB-V1 cytotox: 16µM*

How did CC1(C)CC(=O)C(=Cc2cn(-c3ccccc3)nc2-c2ccccc2)C(=O)C1 do in these assays?
KB-3-1 cytotox: inactive; HT1080 IDH1KD tx: 15%; MCF10A rereplic: 47%; SW480 rereplic: -4%; HT1080-NT tox: 2%; KB-V1 cytotox: inconclusive

Results for CC1CN(CC(O)COC(c2ccc(Cl)cc2)c2ccc(Cl)cc2)CC(C)O1 (stereo not drawn) ?
KB-3-1 cytotox: inconclusive; HT1080 IDH1KD tx: inconclusive; MCF10A rereplic: 7.3µM*; SW480 rereplic: -7%; HT1080-NT tox: inconclusive; KB-V1 cytotox: inconclusive

What do the screens show for `CCN1CCC(N(Cc2ccc(F)cc2)C(=O)Nc2cccc(C(F)(F)F)c2)CC1`?
KB-3-1 cytotox: inactive; KB-V1 cytotox: inactive

Results for Cc1ccc2c(c1)c1c(c(=O)n(-c3ccccc3)c(=O)n1CC(=O)c1ccc(F)cc1)n2C ?
KB-3-1 cytotox: inactive; KB-V1 cytotox: inactive

How did COc1ccc(S(=O)(=O)Nc2ccccc2C)cc1 do in these assays?
KB-3-1 cytotox: inconclusive; HT1080 IDH1KD tx: inconclusive; MCF10A rereplic: 21µM*; SW480 rereplic: 13µM*; HT1080-NT tox: inconclusive; KB-V1 cytotox: inconclusive

How did CCc1ccc(NC(=O)CSc2nc3n[nH]c(C)c3c(=N)n2-c2cccc(OC)c2)cc1 do in these assays?
KB-3-1 cytotox: inactive; HT1080 IDH1KD tx: 11µM*; MCF10A rereplic: inconclusive; SW480 rereplic: 20%; HT1080-NT tox: inconclusive; KB-V1 cytotox: inconclusive

How did CCc1nc(NCc2ccc3c(c2)OCO3)c2oc3ccccc3c2n1 do in these assays?
KB-3-1 cytotox: inconclusive; HT1080 IDH1KD tx: -12%; MCF10A rereplic: inconclusive; SW480 rereplic: 3%; HT1080-NT tox: -7%; KB-V1 cytotox: 16µM*

How did COC(=O)Cn1c(=O)c(C(=O)CCl)c(N)n(Cc2ccccc2)c1=O do in these assays?
KB-3-1 cytotox: 13µM*; HT1080 IDH1KD tx: 11%; MCF10A rereplic: 5.2µM*; SW480 rereplic: inconclusive; HT1080-NT tox: 8%; KB-V1 cytotox: inconclusive

What do the screens show for `COc1ccc(OC)c(C2C(C#N)=C(N)Oc3cc(N)ccc32)c1` (stereo not drawn)?
KB-3-1 cytotox: inconclusive; HT1080 IDH1KD tx: 3%; MCF10A rereplic: -180%[0.0737 µM]; SW480 rereplic: inconclusive; HT1080-NT tox: -3%; KB-V1 cytotox: inconclusive

Results for CSc1cccc(Nc2nc3c(S(=O)(=O)c4ccccc4)nnn3c3ccc(Cl)cc23)c1 ?
KB-3-1 cytotox: inactive; KB-V1 cytotox: inactive

Results for Cn1cc(C(=O)c2ccc(Cl)cc2)cc1-c1nc2ccccc2n1C ?
KB-3-1 cytotox: inactive; HT1080 IDH1KD tx: inconclusive; MCF10A rereplic: inconclusive; SW480 rereplic: 7%; HT1080-NT tox: inconclusive; KB-V1 cytotox: 13µM*

How did CSc1nc2c([nH]1)c(=S)n(C)c(=O)n2C do in these assays?
KB-3-1 cytotox: inactive; HT1080 IDH1KD tx: -3%; MCF10A rereplic: 0%; SW480 rereplic: 6%; HT1080-NT tox: 2%; KB-V1 cytotox: inactive

Results for COc1ccccc1-c1noc(CSc2nnc(Cc3ccccc3)n2-c2ccc(C)c(C)c2)n1 ?
KB-3-1 cytotox: inactive; KB-V1 cytotox: inactive

Results for Cc1ncc(S(=O)(=O)c2ccccc2)c(-c2ccccc2)n1 ?
KB-3-1 cytotox: inactive; HT1080 IDH1KD tx: 12%; MCF10A rereplic: -4%; SW480 rereplic: -3%; HT1080-NT tox: 11%; KB-V1 cytotox: inactive

What do the screens show for `O=C(c1ccc2c(c1)N(Cc1ccccc1F)C(=O)c1ccccc1S2(=O)=O)N1CCC(Cc2ccccc2)CC1`?
KB-3-1 cytotox: inconclusive; KB-V1 cytotox: inactive

Results for COc1cc2oc(=O)c(CC(=O)N3CCCCC3)c(C)c2cc1Cl ?
KB-3-1 cytotox: inactive; KB-V1 cytotox: inactive

Results for Cc1c(NC(=O)COC(=O)C(c2ccc(Cl)cc2)C(C)C)c(=O)n(-c2ccccc2)n1C (stereo not drawn) ?
KB-3-1 cytotox: inconclusive; HT1080 IDH1KD tx: 2%; MCF10A rereplic: 4%; SW480 rereplic: 4%; HT1080-NT tox: 2%; KB-V1 cytotox: 8.2µM*

How did CNc1ccc(Br)cc(C(=O)/C=C/c2ccc(Cl)cc2Cl)c1=O do in these assays?
KB-3-1 cytotox: inconclusive; HT1080 IDH1KD tx: 21µM*; MCF10A rereplic: 4.6µM*; SW480 rereplic: inconclusive; HT1080-NT tox: inconclusive; KB-V1 cytotox: inconclusive

Results for COc1ccc2nc(NC(=O)c3ccccc3[N+](=O)[O-])sc2c1 ?
KB-3-1 cytotox: inactive; HT1080 IDH1KD tx: -9%; MCF10A rereplic: -4%; SW480 rereplic: 8%; HT1080-NT tox: 2%; KB-V1 cytotox: inactive

Results for CC(=O)Nc1ccc(-c2cn3cc(C)ccc3n2)cc1 ?
KB-3-1 cytotox: inactive; HT1080 IDH1KD tx: 7%; MCF10A rereplic: 2%; SW480 rereplic: 2%; HT1080-NT tox: 1%; KB-V1 cytotox: 16µM*

Results for CCN(CC)C(=O)C1=C(C)Nc2nc3ccccc3n2C1c1ccc(Br)cc1 (stereo not drawn) ?
KB-3-1 cytotox: inactive; KB-V1 cytotox: inactive

Results for Cc1ccc(NC(=S)NCc2cccs2)c(C)c1 ?
KB-3-1 cytotox: inactive; HT1080 IDH1KD tx: -3%; MCF10A rereplic: 26%; SW480 rereplic: -1%; HT1080-NT tox: 1%; KB-V1 cytotox: inactive

What do the screens show for `CN(CC(O)CON=C1c2ccccc2-c2ccccc21)S(=O)(=O)c1ccc(Br)cc1` (stereo not drawn)?
KB-3-1 cytotox: inconclusive; HT1080 IDH1KD tx: inconclusive; MCF10A rereplic: 16µM*; SW480 rereplic: inconclusive; HT1080-NT tox: inconclusive; KB-V1 cytotox: 18µM*

Screening data: PubChem, National Center for Advancing Translational Sciences (NCATS)
